These results are taken from PubChem BioAssay (Tox21).

The nature of assay [1]: Nuclear factor erythroid 2-related factor 2/antioxidant responsive element (Nrf2/ARE) small molecule agonists: luciferase reporter gene qHTS assay in human keratinocytes (AID 1919969). Also: nearly all actives have a fitted effect of over 35% in size. Also: potency is read from the fitted curve at half-maximal effect. In general terms: A reporter such as luciferase makes a cellular process visible.
The target of assay [2] is Gonadotropin-releasing hormone receptor (Homo sapiens) (UniProt P30968). Kind of assay: Human gonadotropin-releasing hormone receptor (GnRHR) small molecule agonists, calcium flux assay in GnRHR-HEK293 cells (AID 1920063). Also: nearly all actives have a fitted effect of over 35% in size. The gist of the method:
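GnRHR-HEK293, 1500 cells/well, 18 h 37 C/5% CO2; Ca dye 1 h 37 C; cpd pinned (DMSO), agonist mode; kinetic FL 480/540, 3 min, 1 s reads; 15 conc, n=3.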

Assay [3] concerns the target KiSS-1 receptor (Homo sapiens) (UniProt Q969F8). Kind of assay: Human kisspeptin (KISS1R) small molecule agonists, calcium flux assay in KISS1R-HEK293 cells (AID 1920064; active = well fitted activation curve with a large enough effect in the repeat runs). In outline: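 Stable human KISS1R HEK293 line; 18 h plating, 37 C/5% CO2; calcium dye 1 h 37 C; compound pin transfer; kinetic fluorescence Ex/Em 480/540, 3 min.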
A general note: A change in cytosolic calcium serves as a functional read-out for many receptors and channels.

Assay [4] can be described thus: G protein-coupled receptor (GPCR) small molecule agonists, calcium flux assay: HEK293 wild type cell line counter screen (AID 1920065). The gist of the method: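 Kinetic fluorescence at Ex/Em 480/540, recorded every second over 3 min, served as the read-out after compound addition. Each compound was tested at 15 concentrations in triplicate on cells pre-loaded with calcium dye for 1 h.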

Assay [5] in a line: p53 small molecule agonists, cell-based qHTS assay with rat liver microsomes: qHTS cell viability counter screen (AID 1963580). Also: nearly all actives have a fitted effect of over 45% in size. The gist of the method:
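Viability is assessed in parallel with the p53 reporter read: HCT-116 p53RE-bla cells receive compounds plus rat microsomes and NADPH (0.5 mg/mL final apiece), incubate 16 h at 37 C, and then CellTiter-Glo luminescence is recorded.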
For orientation: qHTS replaces the single test concentration by a dilution series.

A short description of assay [6]: p53 small molecule agonists, cell-based qHTS assay: qHTS cell viability counter screen (AID 1963581). Also: nearly all actives have a fitted effect of over 45% in size. In outline:
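HCT-116 p53RE-bla cells, 4,000/well, plated 5 h before compound pin transfer; 16 h at 37 C; bla substrate 2 h RT; then CellTiter-Glo, 30 min RT, luminescence.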

Assay [7] deals with 5-hydroxytryptamine receptor 2A (Homo sapiens) (UniProt P28223). Description: 5-hydroxytryptamine receptor 2A (HTR2A) small molecule antagonists, cell-based qHTS assay (AID 1963586). Also: nearly all actives have a fitted effect of over 45% in size. Also: potency is read from the fitted curve at half-maximal effect. The gist of the method: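 Antagonist-mode intracellular calcium assay: DOI (4 nM) added after 5 min compound pre-incubation at room temperature to dye-loaded HTR2A-CHO cells. Fluorescence followed for 3 min, sampled every second.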
Chain of 5-hydroxytryptamine receptor 2A (Homo sapiens) (P28223 whole entry, looked up): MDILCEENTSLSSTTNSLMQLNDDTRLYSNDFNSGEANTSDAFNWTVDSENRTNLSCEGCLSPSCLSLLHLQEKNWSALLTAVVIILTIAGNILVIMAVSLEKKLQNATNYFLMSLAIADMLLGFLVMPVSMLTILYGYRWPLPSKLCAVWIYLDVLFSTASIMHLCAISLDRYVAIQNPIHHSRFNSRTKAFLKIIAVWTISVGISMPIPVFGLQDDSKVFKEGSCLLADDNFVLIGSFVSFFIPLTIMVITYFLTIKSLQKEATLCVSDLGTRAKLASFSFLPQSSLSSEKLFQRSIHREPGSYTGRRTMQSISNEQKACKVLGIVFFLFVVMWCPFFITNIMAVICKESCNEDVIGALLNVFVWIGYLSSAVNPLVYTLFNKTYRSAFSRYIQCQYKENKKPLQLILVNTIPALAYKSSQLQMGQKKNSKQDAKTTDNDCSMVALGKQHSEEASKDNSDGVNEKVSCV

Assay [8] shares this target. Kind of assay: 5-hydroxytryptamine receptor 2A (HTR2A) small molecule agonists, cell-based qHTS assay (AID 1963587). Also: nearly all actives have a fitted effect of over 30% in size. In outline: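 CHO cells stably expressing human HTR2A, plated 18 h, loaded with calcium dye 1 h at 37 C. Agonist mode: compounds added and intracellular calcium fluorescence recorded kinetically for 2 min at 1 sec intervals.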
Assay [9] can be described thus: cAMP Responsive Elements (CRE) small molecule agonists, cell-based qHTS assay (AID 1963590). In outline:
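HEK 293T CRE-bla, 2,000 cells/well, 18 h preincubation 37 C/5% CO2; cpds (DMSO) pinned, 3 h; LiveBLAzer B/G FRET substrate, 2 h RT.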

Assay [10] can be described thus: cAMP Responsive Elements (CRE) small molecule antagonists, cell-based qHTS assay (AID 1963591; active = well fitted inhibition curve with a large enough effect in the signal ratio in the repeat runs, not every such curve was filed as active; the % refers to the signal ratio; also: potency is read from the fitted curve at half-maximal effect). In outline:
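Beta-lactamase reporter read by FRET substrate (LiveBLAzer B/G) after 2 h at room temperature. CRE-bla HEK293T cells had received compound plus 0.25 uM (final) NKH477 for 3 h at 37 °C.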

Assay [11] has as its target Beta-2 adrenergic receptor (Homo sapiens) (UniProt P07550). Description: Adrenergic beta2 receptor (ADRB2) small molecule antagonists, cell-based qHTS assay (AID 1963592). Also: nearly all actives have a fitted effect of over 50% in size. Also: potency is read from the fitted curve at half-maximal effect. As to activity change, negative = inhibition: series mostly up to about 92 µM. The gist of the method: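 Cells (CHO, stable ADRB2 overexpression) incubated 18-20hr at 37C; compounds added from DMSO; agonist mix (1nM isoproterenol, 100uM IBMX, 25uM Ro-20-1724) added; 0.5hr RT; d2-cAMP and anti-cAMP-cryptate added; 1hr RT; 665/615 nm read.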

Assay [12] has the same target. Description: Adrenergic beta2 receptor (ADRB2) small molecule agonists, cell-based qHTS assay (AID 1963593).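 Also: CHO cells stably overexpressing human ADRB2.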 The gist of the method:
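CHO cells stably over-expressing ADRB2 were plated overnight at 37C, then dosed with compounds plus a stimulation mix containing 100uM IBMX and 25uM Ro-20-1724 for 0.5hr at room temperature. cAMP was measured by HTRF competition, 1hr.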

The target in assay [13] is D(2) dopamine receptor (Homo sapiens) (UniProt P14416). Description: Dopamine D2 receptor (DRD2) small molecule agonists, cell-based qHTS assay (AID 1963594). Also: nearly all actives have a fitted effect of over 35% in size. In outline: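 HEK293 cells stably expressing human DRD2, pre-treated with PDE inhibitor Ro20-1724 (0.1 mM final) and compound 10 min at room temperature, then stimulated with NKH477 (200nM […]) for 30 min. cAMP read by HTRF (665/620 nm).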
Chain of D(2) dopamine receptor (Homo sapiens) (P14416 whole entry, looked up): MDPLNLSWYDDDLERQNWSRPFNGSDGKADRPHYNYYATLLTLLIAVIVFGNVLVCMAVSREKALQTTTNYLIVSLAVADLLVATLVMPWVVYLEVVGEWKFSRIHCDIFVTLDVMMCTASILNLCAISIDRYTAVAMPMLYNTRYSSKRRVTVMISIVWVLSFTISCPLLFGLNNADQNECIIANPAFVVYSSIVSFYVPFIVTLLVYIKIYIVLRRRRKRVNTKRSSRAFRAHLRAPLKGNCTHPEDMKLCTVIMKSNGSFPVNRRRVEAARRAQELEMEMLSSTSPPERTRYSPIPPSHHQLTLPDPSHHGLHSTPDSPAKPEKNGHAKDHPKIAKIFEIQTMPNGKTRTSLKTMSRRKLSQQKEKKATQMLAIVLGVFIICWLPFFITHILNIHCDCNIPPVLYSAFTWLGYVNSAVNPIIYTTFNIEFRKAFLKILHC

The nature of assay [14]: p53 small molecule agonists, cell-based qHTS assay with human liver microsomes: qHTS cell viability counter screen (AID 1963579). Also: nearly all actives have a fitted effect of over 45% in size. The gist of the method:
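Seed p53RE-bla cells at 4,000 per well; incubate 5 h at 37 C; add compound, human liver microsomes and NADPH; incubate 16 h at 37 C; add CellTiter-Glo; after 30 min at room temperature, read luminescence.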

Assay [15] in a line: p53 small molecule agonists, cell-based qHTS assay (AID 1963582; active = well fitted activation curve with a large enough effect in the signal ratio in the repeat runs, not every such curve was filed as active; the % refers to the signal ratio). In outline:
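Reporter line: p53RE-bla. Pre-incubation 5 h, 37 C, 5% CO2; compound (DMSO, pin tool) 16 h, 37 C; B/G FRET substrate 2 h RT; fluorescence intensity read.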

Assay [16] concerns the target Muscarinic acetylcholine receptor M1 (Homo sapiens) (UniProt P11229). Kind of assay: Cholinergic receptor muscarinic 1 (CHRM1) small molecule antagonists, cell-based qHTS assay (AID 1963588). Also: nearly all actives have a fitted effect of over 40% in size. Also: potency is read from the fitted curve at half-maximal effect. In outline: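 CHRM1-CHO calcium-flux assay, antagonist mode. Cells were seeded 18 h, dye-loaded 1 h at 37 C and given compound for 5 min at RT, then acetylcholine was added at 50nM. FDSS fluorescence was read 3 min; 15 concentrations, three runs.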

Assay [17] has as its target D(2) dopamine receptor (Homo sapiens) (UniProt P14416). Kind of assay: Dopamine D2 receptor (DRD2) small molecule antagonists, cell-based qHTS assay (AID 1963595; active = well fitted inhibition curve with a large enough effect in the signal ratio in the repeat runs, with a control signal flat; the % refers to the signal ratio). The gist of the method: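 HEK293 cells stably expressing DRD2 were preincubated with 0.1 mM Ro20-1724, then with compound for 10 min at room temperature. Cells were stimulated with 200 nM NKH477 plus 12 nM quinpirole for 30 min, and cAMP was read by HTRF.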

Assay [18] concerns the target Muscarinic acetylcholine receptor M1 (Homo sapiens) (UniProt P11229). Kind of assay: Cholinergic receptor muscarinic 1 (CHRM1) small molecule agonists, cell-based qHTS assay (AID 1963589). Also: nearly all actives have a fitted effect of over 35% in size. The gist of the method:
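Human M1 in stable CHO line; 18 h plating, 1 h dye load 37 C; cpd added (agonist mode); Ca2+ fluorescence kinetic read, 1 s intervals; 15 conc, 3 runs.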

The nature of assay [19]: p53 small molecule agonists, cell-based qHTS assay with human liver microsomes (AID 1963577). In outline:
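Cells carrying a p53-responsive bla reporter were rested 5 h (37 C, 5% CO2) before compound transfer. Human liver microsomes plus NADPH, 0.5 mg/mL final apiece, supplied metabolism during the 16 h 37 C exposure.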

Assay [20] in a line: p53 small molecule agonists, cell-based qHTS assay with rat liver microsomes (AID 1963578). In outline: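 Fluorescence from a beta-lactamase reporter under a p53 response element was measured after cells had been incubated 16 h at 37 C with test compound and rat liver microsomes plus NADPH (0.5 mg/mL final each).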

SMILES strings stand for the structures. Values without a mark were called inactive. Results filed as inconclusive are left out. Active and inactive are the calls of the source. Unless noted, calls follow the shape of the full dose curve.
% is scaled to controls: 0 for no effect and ±100 for the full control effect.

Chain of Beta-2 adrenergic receptor (Homo sapiens) (P07550 whole entry, looked up): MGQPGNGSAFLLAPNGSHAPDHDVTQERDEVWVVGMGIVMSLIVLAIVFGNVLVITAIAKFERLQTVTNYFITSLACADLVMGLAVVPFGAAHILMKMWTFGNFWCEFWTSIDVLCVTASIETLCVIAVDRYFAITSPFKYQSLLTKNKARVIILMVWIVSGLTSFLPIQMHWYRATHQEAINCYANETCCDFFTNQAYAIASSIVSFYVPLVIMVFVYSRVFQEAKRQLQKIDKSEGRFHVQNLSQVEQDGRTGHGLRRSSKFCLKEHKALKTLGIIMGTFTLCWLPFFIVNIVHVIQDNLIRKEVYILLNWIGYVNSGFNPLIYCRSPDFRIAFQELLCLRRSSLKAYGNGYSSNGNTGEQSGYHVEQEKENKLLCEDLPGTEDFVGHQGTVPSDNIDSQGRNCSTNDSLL
Chain of KiSS-1 receptor (Homo sapiens) (Q969F8 whole entry, looked up): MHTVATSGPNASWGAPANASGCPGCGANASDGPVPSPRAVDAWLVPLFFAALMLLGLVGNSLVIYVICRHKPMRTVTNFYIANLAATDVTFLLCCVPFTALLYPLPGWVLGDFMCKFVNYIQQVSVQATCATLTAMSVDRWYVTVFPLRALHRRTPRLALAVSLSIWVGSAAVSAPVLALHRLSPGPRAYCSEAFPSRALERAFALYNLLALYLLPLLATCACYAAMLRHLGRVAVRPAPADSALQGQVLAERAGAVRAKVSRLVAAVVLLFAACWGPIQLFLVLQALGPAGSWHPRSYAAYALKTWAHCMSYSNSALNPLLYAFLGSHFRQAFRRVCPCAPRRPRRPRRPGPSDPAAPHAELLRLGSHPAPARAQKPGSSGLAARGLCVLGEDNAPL
Chain of Gonadotropin-releasing hormone receptor (Homo sapiens) (P30968 whole entry, looked up): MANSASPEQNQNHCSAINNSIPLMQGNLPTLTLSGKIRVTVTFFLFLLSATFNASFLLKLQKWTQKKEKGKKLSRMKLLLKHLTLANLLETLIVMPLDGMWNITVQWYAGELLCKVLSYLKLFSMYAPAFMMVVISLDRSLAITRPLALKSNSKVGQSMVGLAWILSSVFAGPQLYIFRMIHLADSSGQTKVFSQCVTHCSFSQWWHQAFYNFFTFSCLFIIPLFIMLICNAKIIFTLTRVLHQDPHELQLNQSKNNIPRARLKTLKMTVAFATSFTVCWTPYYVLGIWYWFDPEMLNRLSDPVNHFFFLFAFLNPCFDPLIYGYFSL
Chain of Muscarinic acetylcholine receptor M1 (Homo sapiens) (P11229 whole entry, looked up): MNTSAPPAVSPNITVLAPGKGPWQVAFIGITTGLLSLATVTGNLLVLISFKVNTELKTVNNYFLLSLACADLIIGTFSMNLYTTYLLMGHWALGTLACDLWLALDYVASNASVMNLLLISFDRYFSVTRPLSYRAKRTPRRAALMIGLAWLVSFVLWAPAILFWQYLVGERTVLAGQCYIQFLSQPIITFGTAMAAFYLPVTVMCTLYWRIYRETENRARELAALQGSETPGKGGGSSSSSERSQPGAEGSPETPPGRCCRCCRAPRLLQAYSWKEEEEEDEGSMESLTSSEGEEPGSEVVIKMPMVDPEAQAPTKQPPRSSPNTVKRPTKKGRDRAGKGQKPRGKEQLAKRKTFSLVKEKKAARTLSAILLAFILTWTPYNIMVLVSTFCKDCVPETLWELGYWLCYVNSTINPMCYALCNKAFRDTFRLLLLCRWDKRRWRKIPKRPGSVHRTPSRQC

Take `CCCCCCCc1ccc(O)cc1`: the Potency in assay [1] is 24.3 µM (active); in assay [10], 68.6 µM (active). In addition, the Potency entry in assay [2], in [3], in assay [4], in assay [5], in [6] and in assay [7] was “inactive” each time. In addition, the Potency result in assay [8], in assay [9], in assay [11], in [12] and in [13] was “inactive” throughout.

With `CCOP(=O)(OCC)Oc1cc(C)nc(C(C)C)n1`, the Potency entry in assay [1], in assay [2], in assay [3], in assay [4], in assay [14] and in assay [5] was “inactive” throughout. The Potency result in assay [6], in [15], in assay [7], in assay [8], in assay [16] and in assay [9] was “inactive” each time. The Potency entry in assay [10], in assay [11], in assay [12], in assay [13] and in assay [17] was “inactive” each time.

With `Cc1ccc(OP(=O)(Oc2ccccc2)Oc2ccccc2)cc1`, the Potency result in [1], in assay [2], in assay [3], in assay [4], in assay [14] and in [5] was “inactive” throughout. For the same molecule, the Potency result in assay [6], in assay [7], in assay [8], in assay [16], in [18] and in [10] was “inactive” throughout. For the same molecule, the Potency result in assay [11] and in assay [13] was “inactive” each time.

`CC(C)C1CCC(Cc2ccc(Cl)cc2)C1(O)Cn1cncn1` (configuration not stated): the Potency result in assay [1], in assay [2], in [3], in assay [19], in assay [20] and in [15] was “inactive” each time. For the same molecule, the Potency entry in assay [18] and in assay [13] was “inactive” each time. Further, the figures for the Potency in assay [7] and in assay [11] were 37.1 µM (active) and 30.3 µM (active), respectively.

`OCC(c1ccc(Cl)cc1)c1ccc(Cl)cc1`: the Potency entry in assay [1], in assay [2], in [3], in [20], in assay [14] and in assay [5] was “inactive” in each case. For the same molecule, the Potency entry in assay [6], in assay [15], in [8], in assay [18] and in [17] was “inactive” each time. The results for the Potency in assay [7] and in assay [16] were 7.48 µM (active) and 42.1 µM (active), respectively.

Turning to `CCNS(=O)(=O)C(F)(F)C(F)(F)C(F)(F)C(F)(F)C(F)(F)C(F)(F)C(F)(F)C(F)(F)F`, the Potency in assay [1] was 58.5 µM (active). The Potency result in assay [2], in assay [3], in [4], in [14], in [5] and in assay [6] was “inactive” each time. Moreover, the Potency entry in [8], in assay [16], in [18], in assay [9], in assay [10] and in assay [11] was “inactive” throughout. The Potency result in [12], in assay [13] and in [17] was “inactive” throughout.

Take `NCC(CC(=O)O)c1ccc(Cl)cc1` (configuration not stated): the activity, positive = activation in assay [1] was 2.43% [at 0.349 µM]. Further, the activity change in assay [2] is -1.11% [at 0.217 µM, hits give high values]. Moreover, the activation in assay [3] is -1.08% [at 0.29 µM]; in assay [4], 0.685% [at 0.217 µM]; in [12], 10.6% [at 0.349 µM]; in assay [13], 0.37% [at 0.349 µM]. In addition, the activity change, negative = cytotoxicity in assay [5] is 5.91% [at 0.249 µM]; in [6] it was -8.51% [at 0.249 µM]. The activity change, negative = inhibition in assay [10] is -4.66% [at 0.349 µM]; in [11], 2.66% [at 0.349 µM]; in assay [17], 1.84% [at 0.348 µM].

As to `CCOP(=S)(Oc1ccc([N+](=O)[O-])cc1)c1ccccc1` (configuration not stated), the Potency result in [1], in assay [2], in assay [3], in assay [4], in assay [14] and in [6] was “inactive” each time. Also, the Potency result in assay [7], in assay [8], in assay [9], in [10], in assay [11] and in [12] was “inactive” in each case. The Potency entry in assay [17] is “inactive”.

As to `COc1cc(OC)c(OC)cc1C=O`, the Potency entry in assay [1], in [3], in [4], in assay [14], in assay [15] and in [7] was “inactive” in each case. Also, the Potency result in [8], in [16], in assay [18] and in assay [9] was “inactive” in each case.
